Assay results reported in the supplement of paper PMC10849652.
Targets with a hit are over-represented here; the source holds about 8,800 in all. About 0.5% of all pairs of compound and target were hits.

Legend:
Assay in all cases: log2 fold change, soluble protein after heating vs DMSO (PISA); higher = thermal stabilisation; K562 lysate, 10 uM; active = over 0.2 and 3.5 SD of the protein, either way, in both replicates (recomputed)
vemurafenib = compound: CCCS(=O)(=O)Nc1ccc(F)c(C(=O)c2c[nH]c3ncc(-c4ccc(Cl)cc4)cc23)c1F [vemurafenib]
Outline: (§1)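 Pellets of K562 cells were dounce-homogenised in PBS pH 7.4 with 1 mM MgCl2, and the crude extract was held at 1 mg/mL protein for a 30 min treatment with 10 μM compound. Aliquots were heated for 3 min over 48°C-58°C and pooled before NP-40 was added to 0.5% at 4°C. The supernatant from 21,000xg for 90 min was quantified by TMTpro 16plex LC-MS/MS with channel sums equalised. Values are reported from duplicates as log-two fold change in thermal stability relative to solvent controls.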

[1] = compound: CCCS(=O)(=O)Nc1ccc(F)c(C(=O)c2c[nH]c3ncc(Cl)cc23)c1F
Outline: as §1

barasertib = compound: CCN(CCCOc1ccc2c(Nc3cc(CC(=O)Nc4cccc(F)c4)[nH]n3)ncnc2c1)CCOP(=O)(O)O [barasertib]
Outline: as §1

[2] = compound: CC[C@@H]1C(=O)N(C)c2cnc(Nc3ccc(C(=O)NC4CCN(C)CC4)cc3OC)nc2N1C1CCCC1
Outline: as §1

volasertib = compound: CC[C@@H]1C(=O)N(C)c2cnc(Nc3ccc(C(=O)N[C@H]4CC[C@H](N5CCN(CC6CC6)CC5)CC4)cc3OC)nc2N1C(C)C [volasertib]
Outline: as §1

[3] = compound: CCn1c(C(=O)N(C2CC2)C2CC2)cc2c3c(ncn3C)c(Nc3cc(C)n(C)n3)nc21
Outline: as §1

[4] = compound: CCn1cc(-c2ccnc3[nH]c(-c4cccc(CN(C)C)c4)cc23)c(-c2ccc(NC(=O)N(C)C)cc2)n1
Outline: as §1

[5] = compound: CN1CCC(CNc2ccc3ncc(-c4cccc(OC(F)(F)F)c4)n3n2)CC1
Outline: as §1

saracatinib = compound: CN1CCN(CCOc2cc(OC3CCOCC3)c3c(Nc4c(Cl)ccc5c4OCO5)ncnc3c2)CC1 [saracatinib]
Outline: as §1

sotrastaurin = compound: CN1CCN(c2nc(C3=C(c4c[nH]c5ccccc45)C(=O)NC3=O)c3ccccc3n2)CC1 [sotrastaurin]
Outline: as §1

Measured: log2 fold change

PPP2R5C isoform 5 (UniProt Q13362)
inactive: vemurafenib -0.056 | [1] -0.013 | barasertib -0.03 | [2] -0.063 | volasertib 0.014 | [3] 0.058 | [4] 0.046 | [5] -0.08 | saracatinib 0 | sotrastaurin -0.011

PTPN6 isoform 4 (UniProt P29350)
Chain of UniProt P29350 (P29350 whole entry, looked up): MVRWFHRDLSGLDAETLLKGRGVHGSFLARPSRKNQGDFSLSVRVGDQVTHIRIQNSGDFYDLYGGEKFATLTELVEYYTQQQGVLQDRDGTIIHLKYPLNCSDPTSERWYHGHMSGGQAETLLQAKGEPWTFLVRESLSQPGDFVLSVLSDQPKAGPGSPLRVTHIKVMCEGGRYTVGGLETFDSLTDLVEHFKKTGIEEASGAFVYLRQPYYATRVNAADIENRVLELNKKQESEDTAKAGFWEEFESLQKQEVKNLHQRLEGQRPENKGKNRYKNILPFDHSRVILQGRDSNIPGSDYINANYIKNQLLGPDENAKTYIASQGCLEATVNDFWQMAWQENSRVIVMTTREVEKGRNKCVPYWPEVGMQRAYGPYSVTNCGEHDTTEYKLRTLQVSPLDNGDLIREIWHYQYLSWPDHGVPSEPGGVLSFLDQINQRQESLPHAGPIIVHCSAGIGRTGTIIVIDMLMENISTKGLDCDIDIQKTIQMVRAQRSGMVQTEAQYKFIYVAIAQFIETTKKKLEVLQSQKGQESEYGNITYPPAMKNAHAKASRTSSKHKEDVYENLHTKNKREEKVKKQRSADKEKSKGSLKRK
inactive: vemurafenib 0.02 | [1] -0.089 | barasertib 0.081 | volasertib 0.014 | [3] 0.026 | [4] -0.038 | [5] -0.024 | saracatinib -0.046 | sotrastaurin 0.006
active: [2] -0.487

PSTPIP2 (UniProt Q9H939)
inactive: vemurafenib 0.022 | [1] 0.018 | barasertib 0.01 | [2] -0.029 | volasertib -0.037 | [3] -0.007 | [4] 0.063 | [5] -0.09 | saracatinib 0.032 | sotrastaurin 0

PYURF (UniProt Q96I23)
Chain of UniProt Q96I23 (Q96I23 whole entry, looked up): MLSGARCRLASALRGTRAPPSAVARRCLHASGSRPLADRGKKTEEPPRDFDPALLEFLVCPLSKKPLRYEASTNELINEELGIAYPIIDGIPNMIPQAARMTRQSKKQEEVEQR
inactive: vemurafenib -0.048 | [1] -0.003 | barasertib -0.049 | [2] 0.103 | volasertib 0.059 | [3] 0.042 | [4] -0.03 | [5] -0.002 | saracatinib -0.013 | sotrastaurin -0.034

PGPEP1 (UniProt Q9NXJ5)
inactive: vemurafenib 0.021 | [1] 0.022 | barasertib -0.036 | [2] -0.091 | volasertib -0.027 | [3] 0.036 | [4] -0.096 | [5] 0.03 | saracatinib 0 | sotrastaurin -0.056

PI4K2A (UniProt Q9BTU6)
inactive: vemurafenib -0.025 | [1] 0.037 | barasertib 0.041 | [2] -0.009 | volasertib -0.027 | [3] 0.004 | [4] 0.019 | [5] 0.042 | saracatinib -0.037 | sotrastaurin 0.102

PTK2B (UniProt Q14289)
inactive: vemurafenib 0.001 | [1] -0.03 | barasertib -0.013 | [2] 0.118 | volasertib 0.022 | [3] -0.044 | [4] 0.001 | [5] 0.107 | saracatinib 0.019 | sotrastaurin 0.033

PRKACB isoform 2 (UniProt P22694)
inactive: vemurafenib -0.077 | [1] -0.016 | barasertib 0.013 | [2] -0.021 | volasertib -0.01 | [3] -0.072 | [4] -0.021 | [5] 0.125 | saracatinib 0.012 | sotrastaurin 0.175

PHOSPHO2 (UniProt Q8TCD6)
Chain of UniProt Q8TCD6 (Q8TCD6 whole entry, looked up): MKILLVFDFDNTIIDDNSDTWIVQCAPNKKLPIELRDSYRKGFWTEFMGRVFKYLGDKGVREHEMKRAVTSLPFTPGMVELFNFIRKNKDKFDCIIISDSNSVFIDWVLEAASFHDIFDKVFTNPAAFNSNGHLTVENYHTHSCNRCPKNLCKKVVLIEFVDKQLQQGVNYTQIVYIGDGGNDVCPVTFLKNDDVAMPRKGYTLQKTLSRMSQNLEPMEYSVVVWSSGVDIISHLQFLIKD
inactive: vemurafenib -0.023 | [1] -0.026 | barasertib 0.047 | [2] 0.232 | volasertib 0.019 | [3] 0.003 | [4] -0.084 | [5] 0.001 | saracatinib -0.023 | sotrastaurin 0.039

PRKCSH (UniProt K7ELL7)
inactive: vemurafenib 0.089 | [1] 0.02 | barasertib -0.037 | [2] 0.186 | volasertib -0.04 | [3] 0.013 | [4] 0.217 | [5] -0.008 | saracatinib -0.011 | sotrastaurin -0.015

PTK2 (UniProt Q05397)
Chain of UniProt Q05397 (Q05397 whole entry, looked up): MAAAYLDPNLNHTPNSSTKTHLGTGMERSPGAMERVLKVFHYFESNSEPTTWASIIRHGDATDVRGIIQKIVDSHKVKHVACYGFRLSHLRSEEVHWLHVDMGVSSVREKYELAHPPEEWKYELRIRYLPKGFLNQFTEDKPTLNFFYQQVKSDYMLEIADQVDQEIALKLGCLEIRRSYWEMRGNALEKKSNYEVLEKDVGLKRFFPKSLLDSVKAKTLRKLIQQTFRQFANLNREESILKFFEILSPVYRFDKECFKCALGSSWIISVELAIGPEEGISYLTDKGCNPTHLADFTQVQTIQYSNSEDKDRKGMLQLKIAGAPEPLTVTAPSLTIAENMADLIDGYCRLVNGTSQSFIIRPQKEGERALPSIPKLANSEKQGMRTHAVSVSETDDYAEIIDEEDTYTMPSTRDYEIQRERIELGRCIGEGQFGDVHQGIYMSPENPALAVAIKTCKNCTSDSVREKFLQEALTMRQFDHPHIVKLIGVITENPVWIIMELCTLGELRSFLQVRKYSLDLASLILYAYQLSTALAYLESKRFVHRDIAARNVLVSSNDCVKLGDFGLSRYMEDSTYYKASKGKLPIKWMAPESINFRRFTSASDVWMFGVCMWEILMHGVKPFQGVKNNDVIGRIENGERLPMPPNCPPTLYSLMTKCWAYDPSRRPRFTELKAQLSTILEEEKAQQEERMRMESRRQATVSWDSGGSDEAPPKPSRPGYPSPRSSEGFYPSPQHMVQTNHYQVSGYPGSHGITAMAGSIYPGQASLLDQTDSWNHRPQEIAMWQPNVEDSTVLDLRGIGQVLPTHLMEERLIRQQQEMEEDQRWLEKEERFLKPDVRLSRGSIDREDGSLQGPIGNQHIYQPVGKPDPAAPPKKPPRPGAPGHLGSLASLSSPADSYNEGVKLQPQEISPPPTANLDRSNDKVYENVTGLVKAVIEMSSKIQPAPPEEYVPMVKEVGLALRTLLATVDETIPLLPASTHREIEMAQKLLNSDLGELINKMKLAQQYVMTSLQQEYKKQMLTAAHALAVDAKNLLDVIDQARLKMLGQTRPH
inactive: vemurafenib 0.017 | [1] -0.091 | barasertib -0.015 | [2] 0.352 | volasertib 0.145 | [3] 0.044 | [4] -0.001 | [5] 0.056 | saracatinib -0.023 | sotrastaurin 0.039

PTP4A1 (UniProt Q93096)
inactive: vemurafenib -0.006 | [1] -0.029 | barasertib -0.041 | [2] 0.017 | volasertib 0.036 | [3] 0.019 | [4] 0.177 | [5] -0.05 | saracatinib 0.001 | sotrastaurin 0

PTPN2 (UniProt P17706)
Chain of UniProt P17706 (P17706 whole entry, looked up): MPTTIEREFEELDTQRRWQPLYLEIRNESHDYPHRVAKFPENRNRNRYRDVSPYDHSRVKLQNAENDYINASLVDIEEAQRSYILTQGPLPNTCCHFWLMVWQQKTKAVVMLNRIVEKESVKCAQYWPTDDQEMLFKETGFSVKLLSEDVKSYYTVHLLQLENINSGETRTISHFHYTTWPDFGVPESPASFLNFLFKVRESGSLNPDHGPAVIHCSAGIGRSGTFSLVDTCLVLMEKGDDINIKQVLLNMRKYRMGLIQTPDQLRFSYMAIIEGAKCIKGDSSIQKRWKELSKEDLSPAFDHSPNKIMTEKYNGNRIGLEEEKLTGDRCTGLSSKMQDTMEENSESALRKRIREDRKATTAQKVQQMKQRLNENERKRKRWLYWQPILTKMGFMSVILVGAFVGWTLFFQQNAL
inactive: vemurafenib 0.027 | [1] -0.017 | barasertib 0.051 | [2] -0.028 | volasertib 0 | [3] 0.005 | [4] -0.084 | [5] -0.031 | saracatinib -0.052 | sotrastaurin 0.011

POGK (UniProt Q9P215)
Chain of UniProt Q9P215 (Q9P215 whole entry, looked up): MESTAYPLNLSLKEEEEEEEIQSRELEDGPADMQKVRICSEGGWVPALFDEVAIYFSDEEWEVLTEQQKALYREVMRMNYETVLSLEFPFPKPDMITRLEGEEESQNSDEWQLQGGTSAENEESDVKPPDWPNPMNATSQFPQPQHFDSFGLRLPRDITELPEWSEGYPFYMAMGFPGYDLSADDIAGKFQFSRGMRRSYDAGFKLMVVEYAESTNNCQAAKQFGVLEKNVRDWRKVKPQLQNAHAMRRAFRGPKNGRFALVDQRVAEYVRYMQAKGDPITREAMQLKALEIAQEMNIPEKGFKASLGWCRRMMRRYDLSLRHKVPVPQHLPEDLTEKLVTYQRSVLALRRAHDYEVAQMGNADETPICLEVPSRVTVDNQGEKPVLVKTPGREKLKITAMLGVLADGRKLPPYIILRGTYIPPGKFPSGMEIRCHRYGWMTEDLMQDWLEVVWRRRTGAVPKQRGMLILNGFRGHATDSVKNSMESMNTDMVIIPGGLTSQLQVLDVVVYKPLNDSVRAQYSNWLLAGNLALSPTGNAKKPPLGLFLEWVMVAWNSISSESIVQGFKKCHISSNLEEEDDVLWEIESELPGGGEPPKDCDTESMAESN
active: [4] -0.397
inactive: vemurafenib -0.035 | [1] 0.114 | barasertib 0.011 | [2] -0.005 | volasertib 0.033 | [3] -0.027 | [5] 0.034 | saracatinib 0.017 | sotrastaurin 0.013

PRKCA (UniProt P17252)
inactive: vemurafenib 0.019 | [1] -0.016 | barasertib 0.051 | [2] -0.186 | volasertib -0.054 | [3] 0.004 | [4] 0.101 | [5] -0.207 | saracatinib -0.046
active: sotrastaurin 0.924

QKI (UniProt Q96PU8)
Chain of UniProt Q96PU8 (Q96PU8 whole entry, looked up): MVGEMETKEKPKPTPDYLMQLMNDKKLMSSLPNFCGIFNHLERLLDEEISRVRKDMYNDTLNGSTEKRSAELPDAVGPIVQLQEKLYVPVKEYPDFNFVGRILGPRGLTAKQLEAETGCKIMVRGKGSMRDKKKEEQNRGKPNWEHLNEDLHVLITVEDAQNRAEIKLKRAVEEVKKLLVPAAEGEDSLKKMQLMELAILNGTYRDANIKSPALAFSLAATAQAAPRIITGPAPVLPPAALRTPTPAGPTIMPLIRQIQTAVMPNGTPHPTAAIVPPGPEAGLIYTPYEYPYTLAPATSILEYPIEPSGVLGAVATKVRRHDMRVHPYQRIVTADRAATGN
inactive: vemurafenib -0.006 | [1] 0.024 | barasertib -0.027 | [2] 0.087 | volasertib -0.021 | [3] 0.001 | [4] -0.196 | [5] 0.107 | saracatinib 0.047 | sotrastaurin 0

PXMP4 (UniProt Q9Y6I8)
inactive: vemurafenib 0.343 | [1] 0.114 | barasertib 0.04 | [2] -0.035 | volasertib -0.039 | [3] 0.064 | [4] -0.246 | [5] 0.006 | saracatinib 0.036 | sotrastaurin 0.025

PCBP3 (UniProt P57721)
inactive: vemurafenib 0.021 | [1] -0.007 | barasertib -0.007 | [2] -0.003 | volasertib 0.006 | [3] -0.011 | [4] -0.062 | [5] 0.032 | saracatinib 0.014 | sotrastaurin -0.047

PPCDC (UniProt Q96CD2)
Chain of UniProt Q96CD2 (Q96CD2 whole entry, looked up): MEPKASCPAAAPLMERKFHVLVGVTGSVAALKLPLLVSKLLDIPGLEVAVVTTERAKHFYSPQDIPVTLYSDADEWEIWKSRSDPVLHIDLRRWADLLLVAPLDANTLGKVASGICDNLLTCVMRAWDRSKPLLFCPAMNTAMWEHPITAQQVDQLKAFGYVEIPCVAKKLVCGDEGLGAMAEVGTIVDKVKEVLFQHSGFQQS
inactive: vemurafenib 0.1 | [1] 0.003 | barasertib 0.066 | [2] 0.047 | volasertib 0.006 | [3] 0.008 | [4] -0.342 | [5] 0.165 | saracatinib 0.018 | sotrastaurin 0.038

PI4K2B (UniProt Q8TCG2)
inactive: vemurafenib -0.003 | [1] -0.006 | barasertib 0.023 | [2] 0.07 | volasertib -0.032 | [3] -0.062 | [4] 0.081 | [5] 0.121 | saracatinib -0.009 | sotrastaurin 0.132

PDCD6IP isoform 2 (UniProt Q8WUM4)
inactive: vemurafenib -0.018 | [1] -0.005 | barasertib -0.008 | [2] -0.036 | volasertib -0.022 | [3] 0.032 | [4] 0.071 | [5] -0.054 | saracatinib 0.011 | sotrastaurin 0.003

POLA1 (UniProt P09884)
inactive: vemurafenib 0.002 | [1] 0 | barasertib 0.042 | [2] 0.021 | volasertib -0.012 | [3] 0.03 | [4] -0.009 | [5] -0.016 | saracatinib -0.003 | sotrastaurin 0.004

PRMT5 (UniProt O14744)
inactive: vemurafenib 0.006 | [1] -0.008 | barasertib -0.007 | [2] 0.02 | volasertib -0.007 | [3] -0.009 | [4] -0.067 | [5] 0.017 | saracatinib -0.032 | sotrastaurin 0.015

PHACTR4 isoform 2 (UniProt Q8IZ21)
inactive: vemurafenib 0.011 | [1] 0.011 | barasertib -0.008 | [2] 0.065 | volasertib 0.023 | [3] -0.003 | [5] -0.178 | saracatinib 0 | sotrastaurin 0.013
active: [4] 0.836

POLD3 (UniProt Q15054)
Chain of UniProt Q15054 (Q15054 whole entry, looked up): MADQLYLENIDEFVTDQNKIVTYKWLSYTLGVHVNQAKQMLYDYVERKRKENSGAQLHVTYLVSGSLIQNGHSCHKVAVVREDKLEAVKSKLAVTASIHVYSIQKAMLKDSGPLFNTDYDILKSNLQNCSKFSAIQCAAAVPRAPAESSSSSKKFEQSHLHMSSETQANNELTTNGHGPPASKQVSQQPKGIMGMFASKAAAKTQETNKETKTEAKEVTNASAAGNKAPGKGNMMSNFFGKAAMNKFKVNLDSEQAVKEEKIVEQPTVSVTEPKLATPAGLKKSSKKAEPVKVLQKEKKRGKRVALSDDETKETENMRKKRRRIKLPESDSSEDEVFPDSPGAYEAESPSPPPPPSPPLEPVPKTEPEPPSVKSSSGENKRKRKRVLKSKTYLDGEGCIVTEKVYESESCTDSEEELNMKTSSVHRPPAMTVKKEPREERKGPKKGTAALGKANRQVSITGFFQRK
inactive: vemurafenib 0.003 | [1] -0.005 | barasertib 0.004 | [2] -0.014 | volasertib -0.045 | [3] -0.013 | [4] 0.009 | [5] -0.03 | saracatinib 0.028 | sotrastaurin -0.01

PHGDH (UniProt O43175)
inactive: vemurafenib -0.005 | [1] -0.001 | barasertib -0.049 | [2] 0.02 | volasertib -0.025 | [3] 0.016 | [4] 0.098 | [5] -0.051 | saracatinib -0.012 | sotrastaurin -0.027

PRKCSH isoform 2 (UniProt P14314)
active: [4] -1.03
inactive: vemurafenib 0.007 | [1] -0.053 | barasertib -0.159 | [2] 0.03 | volasertib -0.052 | [3] -0.101 | [5] 0.326 | saracatinib 0.022 | sotrastaurin 0.199

PPIL2 (UniProt Q13356)
inactive: vemurafenib 0.012 | [1] 0.015 | barasertib 0.035 | [2] -0.013 | volasertib -0.06 | [3] 0 | [4] -0.023 | [5] 0.016 | saracatinib -0.032 | sotrastaurin 0.024

POLR2G (UniProt P62487)
inactive: vemurafenib -0.014 | [1] 0.02 | barasertib -0.003 | [2] 0.03 | volasertib 0.023 | [3] 0 | [4] 0.025 | [5] 0.05 | saracatinib 0.016 | sotrastaurin 0.011

PDE2A (UniProt O00408)
Chain of UniProt O00408 (O00408 whole entry, looked up): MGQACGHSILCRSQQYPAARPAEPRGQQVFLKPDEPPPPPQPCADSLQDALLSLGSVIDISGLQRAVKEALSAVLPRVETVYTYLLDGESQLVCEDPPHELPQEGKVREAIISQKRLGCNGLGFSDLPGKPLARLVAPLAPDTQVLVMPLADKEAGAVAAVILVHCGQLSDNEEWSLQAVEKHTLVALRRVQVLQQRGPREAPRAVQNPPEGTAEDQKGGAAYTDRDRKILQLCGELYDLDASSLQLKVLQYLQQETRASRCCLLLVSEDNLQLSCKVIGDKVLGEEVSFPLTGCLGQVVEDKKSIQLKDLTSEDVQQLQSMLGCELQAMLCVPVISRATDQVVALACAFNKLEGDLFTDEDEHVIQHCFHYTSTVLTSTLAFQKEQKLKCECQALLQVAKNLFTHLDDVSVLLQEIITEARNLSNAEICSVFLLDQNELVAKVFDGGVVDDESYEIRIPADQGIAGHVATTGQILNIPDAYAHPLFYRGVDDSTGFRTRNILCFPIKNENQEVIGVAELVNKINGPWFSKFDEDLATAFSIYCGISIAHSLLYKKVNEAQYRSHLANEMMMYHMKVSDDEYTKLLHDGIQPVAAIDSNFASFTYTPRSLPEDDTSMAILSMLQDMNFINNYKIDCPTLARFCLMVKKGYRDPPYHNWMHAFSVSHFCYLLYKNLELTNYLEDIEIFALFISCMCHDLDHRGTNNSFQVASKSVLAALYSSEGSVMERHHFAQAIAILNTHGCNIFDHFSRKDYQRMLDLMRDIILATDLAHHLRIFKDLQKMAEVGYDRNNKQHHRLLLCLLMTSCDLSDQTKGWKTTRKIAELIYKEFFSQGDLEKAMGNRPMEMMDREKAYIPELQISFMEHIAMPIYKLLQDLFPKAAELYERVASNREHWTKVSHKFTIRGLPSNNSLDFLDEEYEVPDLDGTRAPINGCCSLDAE
inactive: [1] -0.015 | barasertib -0.015 | [2] -0.215 | volasertib 0.041 | [3] -0.173 | [4] -0.135 | [5] 0.023 | saracatinib -0.042 | sotrastaurin 0.039
active: vemurafenib 0.374
